Assay results reported in PubChem BioAssay (NCI).
The panel holds about 83,000 compounds, 20% with a hit somewhere; the sample as a whole holds those more often.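 The test compound was applied at a single concentration to cells in 96-well plates for 48 hours, and percent growth was recorded.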 Unmarked numbers belong to inactive results. The source made the active and inactive calls. Rule for the calls: active = growth percent below 10; inactive = the rest.

Assays:
Assay in all cases: NCI-60 one-dose screen, 48 h (100 = growth as untreated, 0 = no growth, -100 = all killed)
Conditions in all cases: 10 µM unless noted
NCI-H23 lung = tested on: NCI-H23 lung
NCI-H322M lung = tested on: NCI-H322M lung
HOP-62 NSCLC = tested on: HOP-62 NSCLC
NCI-H460 lung = tested on: NCI-H460 lung
HOP-92 NSCLC = tested on: HOP-92 NSCLC
NCI-H522 lung = tested on: NCI-H522 lung
A549/ATCC NSCLC = tested on: A549/ATCC NSCLC
786-0 renal = tested on: 786-0 renal
COLO 205 colon = tested on: COLO 205 colon
DU-145 prostate = tested on: DU-145 prostate
K-562 leukemia = tested on: K-562 leukemia
MALME-3M melanoma = tested on: MALME-3M melanoma
MDA-MB-231 breast = tested on: MDA-MB-231 breast
RXF 393 renal = tested on: RXF 393 renal
SF-268 CNS = tested on: SF-268 CNS
SF-295 CNS = tested on: SF-295 CNS
SF-539 CNS = tested on: SF-539 CNS
UACC-257 melanoma = tested on: UACC-257 melanoma
M14 melanoma = tested on: M14 melanoma
HCT-15 colon = tested on: HCT-15 colon

SMILES	growth (NCI-H23 lung)	growth (NCI-H322M lung)	growth (HOP-62 NSCLC)	growth (NCI-H460 lung)	growth (HOP-92 NSCLC)	growth (NCI-H522 lung)	growth (A549/ATCC NSCLC)	growth (786-0 renal)	growth (COLO 205 colon)	growth (DU-145 prostate)	growth (K-562 leukemia)	growth (MALME-3M melanoma)	growth (MDA-MB-231 breast)	growth (RXF 393 renal)	growth (SF-268 CNS)	growth (SF-295 CNS)	growth (SF-539 CNS)	growth (UACC-257 melanoma)	growth (M14 melanoma)	growth (HCT-15 colon)
O=c1oc2ccc(I)cc2c(=O)n1-c1ccc(F)cc1F	6.34% (active)	9.77% (active)	2.25% (active)	6.35% (active)	-29.9% (active)	-7.49% (active)	6.11% (active)	21.3%	104%	15.5%	7.26% (active)	-21% (active)	33.3%	11.1%	9.2% (active)	3.91% (active)	13.7%	-4.46% (active)	21%	15.6%
CCCN1C(=O)N(CCC)C2C1NN=c1s/c(=C3\C(=O)N(C(C)C)c4ccccc43)c(=O)n12 (stereo not given)	76%	78%	41.9%	35.3%	27.1%	22.4%	43.9%	-6.03% (active)	43.8%	53.5%	11.3%	36.5%	41.8%	12.2%	46.8%	22.2%	23.1%	53.8%	37.8%	24.4%
Oc1c(CN2CCN(c3ccccc3F)CC2)cc(Br)c2cccnc12	44.6%	16.7%	-75% (active)	-73.1% (active)	-5.84% (active)	-65% (active)	-65% (active)	-83.5% (active)	-8.74% (active)	-32% (active)	1.01% (active)	-58.2% (active)	-33.5% (active)	-57.5% (active)	0.474% (active)	-72.5% (active)	-90.5% (active)	11.3%	-3.56% (active)	-4.53% (active)
COc1ccc(Cn2cc(Cn3cc(C=C4C(=O)NC(=O)NC4=O)c4ccccc43)nn2)cc1	62.7%	90.1%	92.4%	48%	84.5%	89.9%	112%	96.7%	108%	92.1%	50.4%	85.5%	-96.3% (active)	77.9%	83.3%	77.1%	88.3%	96.4%	82.4%	85.9%
CN1CCN(Cc2ccc(NC(=O)c3cncc(C#Cc4nc(N)nc5[nH]ncc45)c3)cc2C(F)(F)F)CC1	102%	114%	122%	112%	77.8%	-37.1% (active)	103%	111%	21.6%	74.7%	4.75% (active)	68.6%	100%	79.2%	102%	108%	104%	83.1%	89.4%	97.8%
O=c1oc2ccc(Cl)cc2c(=O)n1-c1ccc(Cl)cc1F	-4.79% (active)	4.88% (active)	-6.42% (active)	3.59% (active)	-12.9% (active)	-20.9% (active)	5.46% (active)	5.1% (active)	6.93% (active)	15.3%	4.6% (active)	-29.9% (active)	-17% (active)	4.5% (active)	7.63% (active)	-64.2% (active)	1.24% (active)	-15.1% (active)	0.632% (active)	1.3% (active)
COc1ccc(CCN2C(=O)CCSC2=S)cc1	80%	87.6%	18.6%	77%	41.9%	11.1%	96.6%	16.8%	36.3%	13.8%	29.2%	76.7%	59.2%	18.7%	46.2%	67.2%	7.31% (active)	85.4%	61.2%	12.4%
O=c1c2cc(F)cc(Cl)c2sc2c(Cl)nc3ccccc3c12	90.5%	97.8%	89.4%	100%	99.3%	77%	111%	110%	116%	109%	110%	88.9%	84%	100%	98.5%	101%	97%	114%	99.5%	103%
COc1cc(/C=C2\CCC/C(=C\c3cc(CN4CCOCC4)c(O)c(OC)c3)C2=O)cc(CN2CCOCC2)c1O	21.4%	46.4%	46.6%	11.6%	36.8%	34.4%	35.8%	57.8%	45.2%	14.9%	15.3%	46.3%	26.2%	6.08% (active)	42.3%	59.6%	32%	64.7%	36.7%	21.9%
CN1C(=O)N(C)C2(c3ccccc3)OC(=S)NC12c1ccccc1 (stereo not given)	99.3%	92%	90.1%	112%	101%	90.4%	87.5%	96.2%	107%	94.4%	92.3%	97%	110%	114%	88.9%	93.3%	92.5%	94.7%	95.7%	100%
O=C(Nc1ccc(Cl)cc1F)c1cc(F)ccc1O	1.46% (active)	8.54% (active)	-0.133% (active)	4.1% (active)	-7.2% (active)	-25.1% (active)	7.57% (active)	3.03% (active)	-1.76% (active)	16.3%	5.39% (active)	-21.5% (active)	-18.1% (active)	9.69% (active)	13.4%	-56.2% (active)	4.32% (active)	-17.3% (active)	2.92% (active)	3.11% (active)
COc1c(B(O)O)cccc1-c1nc2ccc3[nH]ncc3c2c2c1C1CCC2C1 (stereo not given)	85.1%	84.2%	65.7%	51%	108%	59.5%	26.6%	52.6%	50.4%	72.3%	55.6%	136%	71.2%	28.5%	67.4%	86%	28%	101%	84%	49.6%
O=C(Nc1ccc(F)cc1F)c1cc(Cl)ccc1O	5.18% (active)	5.61% (active)	3.07% (active)	7.22% (active)	-20.5% (active)	-28.2% (active)	6.37% (active)	2.83% (active)	9.45% (active)	18%	11%	-21.9% (active)	10.3%	4.05% (active)	15%	-8.97% (active)	12.3%	-11% (active)	18.8%	13.9%
Nc1no[n+]([O-])c1-c1nnc2c(n1)-c1ccccc1C2=O	-40.8% (active)	74.1%	104%	65.8%	55.1%	96%	98.1%	97.2%	42.1%	1.97% (active)	-14.9% (active)	64%	67.8%	91.2%	76.5%	86.7%	81.8%	-11.9% (active)	18.9%	-71.4% (active)
CC(C)C[C@H](C(=O)N[C@H](C(N)=O)C(C)C)N1CC=CCN(OCc2ccccc2)S1(=O)=O	111% [2.5 µM]	105% [2.5 µM]	99.3% [2.5 µM]	110% [2.5 µM]	82.9% [2.5 µM]	86.4% [2.5 µM]	94.5% [2.5 µM]	102% [2.5 µM]	105% [2.5 µM]	131% [2.5 µM]	100% [2.5 µM]	113% [2.5 µM]	93.4% [2.5 µM]	111% [2.5 µM]	108% [2.5 µM]	114% [2.5 µM]	99.9% [2.5 µM]	91.2% [2.5 µM]	100% [2.5 µM]	104% [2.5 µM]
